Screens deposited in PubChem by National Center for Advancing Translational Sciences (NCATS).
Only a selection was taken, and hits are over-represented in it overall.
VACV Venus inh = qHTS for Stage-Specific Inhibitors of Vaccinia Orthopoxvirus: Venus Reporter Primary qHTS. Vaccinia virus Venus reporter expression, fluorescence. Potency, µM (doses to about 36.5 µM), inactives show at the top dose activity change, negative = inhibition, usual class: inhibitors. 0.46% of 330,000 active. AID 720580, 2013; calls by dose curve; tested in A549 cells; note: potency is the fitted concentration of half-maximal effect; % is set by controls: 0 for no effect and ±100 for the full control effect; nearly all actives have a fitted effect of over 30% in size
Marburg entry inh = qHTS for inhibitors of binding or entry into cells for Marburg Virus; Marburg virus pseudotyped entry inhibition, cell reporter; Potency, µM (highest dose often 37.8 µM), for inactives: top-dose activity change, negative = inhibition, actives largely listed as inhibitors; 1.8% of 300,000 active; calls by dose curve; tested in HEK293 cells; note: potency is the fitted concentration of half-maximal effect; % is set by controls: 0 for no effect and ±100 for the full control effect
Shiga inhibitor = A qHTS for Small Molecule Inhibitors of Shiga Toxin | Vero cells, Shiga toxin protein synthesis inhibition reporter | inhibition, % at 38.7 µM | 9.2% of 290,000 active; in the data active = inhibition mostly above about 28%, no sharp cut-off; inactive = mostly below about 43%; note: 0% is about no effect
Lassa entry inh = qHTS for Inhibitors of binding or entry into cells for Lassa Virus. Lassa virus pseudotype entry inhibition, cell reporter. Potency, µM (doses to about 37.9 µM), inactives show at the highest dose activity change, negative = inhibition, usual class: inhibitors. 1.2% of 300,000 active; calls by dose curve; tested in HEK293 cells; note: potency is the fitted concentration of half-maximal effect; % is set by controls: 0 for no effect and ±100 for the full control effect; nearly all actives have a fitted effect of over 50% in size
CHX counter = Cycloheximide Counterscreen for Small Molecule Inhibitors of Shiga Toxin; cell reporter, cycloheximide protein synthesis inhibition counterscreen; AID 2314, 2010; 12% of 300,000 active; max response, %; in the data active = max response mostly above about 13%, no sharp cut-off; inactive = mostly below about 14%; note: read at 38.3 µM for the half of the compounds with a filed dose; 0% is about no effect
Vaccinia mCherry = qHTS for Stage-Specific Inhibitors of Vaccinia Orthopoxvirus: mCherry Reporter Primary qHTS. Potency, µM (titrated, usually from 36.5 µM), inactives show at the top dose activity change, negative = inhibition, hits mostly inhibitors. AID 720579, 2013. Vaccinia virus mCherry reporter infection, fluorescence. 0.63% of 310,000 active; calls by dose curve; tested in A549 cells; note: potency is the fitted concentration of half-maximal effect; % is set by controls: 0 for no effect and ±100 for the full control effect; nearly all actives have a fitted effect of over 35% in size
Numbers without * were called inactive; i = inactive; ? = inconclusive; nt = no result shown; ! = not active in a repeat; [ ] = dose if it differs, or a comment.

SMILES | VACV Venus inh | Marburg entry inh | Shiga inhibitor | Lassa entry inh | CHX counter | Vaccinia mCherry
O=C(CCS(=O)(=O)c1ccc(Br)cc1)Nc1cc(F)ccc1F | ? | ? | 7.0 | -7.8% | -2.3 | 11.2µM*
COC(=O)C12OCC34C(CC5C(C)=C(O)C(=O)CC5(C)C3C(O)C1O)OC(=O)C(OC(=O)/C=C(\C)C(C)C)C24 (stereo not given) | 1.26µM* | ? | nt | ? | nt | ?
COc1ccccc1N1C(=O)NC(=O)/C(=C/c2ccc3c4c(cccc24)CC3)C1=O | 7.8% | 7.4% | 33.2 | -1.2% | 17.5* | -1.6%
COc1ccc(-c2nc3scc(CCNS(=O)(=O)c4ccc5c(c4)OCCO5)n3n2)cc1 | -15.6% | nt | nt | -5.1%[46.1 µM] | nt | -10.1%
N#C/C(=C\c1ccco1)C(=O)NCC1CCCO1 (stereo not given) | 3.9% | ? | 49.9* | 3.1% | 17.5* | i
CCN1C(=O)S/C(=C\c2ccc(N3CCOCC3)cc2C)C1=O | nt | ? | 133.3* | ? | 27.2* | nt
O=C(NC1CCSc2ccccc21)c1cccc(Cl)c1 (stereo not given) | -3.1% | -21.6%[46.1 µM] | -16.2 | 16.4%[46.1 µM] | 1.0 | i
Clc1ccc(Nc2nc(N3CCOCC3)nc(N3CCOCC3)n2)cc1Cl | nt | nt | 9.2 | nt | 0.8 | nt
COc1ccc(/C=N/NC(=O)c2cc(-c3ccccc3)nc3ccccc23)cc1O | 0.6% | 12.6µM* | 20.7 | -23.2%[46.1 µM] | 11.1 | -21.0%
O=C(N/N=C/c1sc(=O)n(-c2ccccc2)c1Cl)c1ccccc1 | nt | -0.3% | 75.8* | 8.2% | 28.2* | nt
CCOC(=O)c1sc(NC(=O)C(OC(C)=O)c2ccccc2)nc1C (stereo not given) | -10.0% | ? | 38.8* | 13.4% | 24.7* | -5.5%
CCNC(=O)COc1ccc(OCc2ccccc2)cc1 | -9.7% | ? | 101.8* | -3.0%[46.1 µM] | 32.3* | -12.6%
CC1CCCN(C(=O)c2sc3cc([N+](=O)[O-])ccc3c2Cl)C1 (stereo not given) | ? | -17.2% | 84.8* | -18.8% | 32.1* | nt
Cc1ccc(NC(=O)N2CCC(NC(=O)C(C)(C)C)CC2)cc1 | nt | -12.2% | 10.5 | 6.7% | 16.7* | nt
O=C(Nc1ccnn1C1CCN(Cc2ccc(CO)o2)CC1)c1ccc2c(c1)OCO2 | 2.0% | 9.2% | -8.6 | -0.3% | -0.6 | -19.5%
Cc1cccc(Oc2ccc(N)cc2)c1 | nt | 23.3% | 42.8 | -1.1% | 31.3* | nt
CO[C@H]1[C@H](NC(=O)c2ccsc2)c2ccccc2C12CCN(Cc1cccc3ncccc13)CC2 | -4.4% | nt | nt | nt | nt | -13.3%
CN(C)c1ccc(-c2nc3cnccn3c2Nc2ccc3c(c2)OCCO3)cc1 | nt | nt | 87.4* | nt | 31.0* | nt
CCN(CC)c1ccc(C(=O)c2ccccc2C(=O)O)c(O)c1 | nt | 19.8% | 28.0* | 4.6% | 22.2* | nt
CCC(C(=O)NCc1ccco1)n1nc(C)c2c(C)n(-c3ccccc3)nc2c1=O (stereo not given) | -3.0% | -0.5%[46.1 µM] | -6.5 | 12.2%[46.1 µM] | -7.6 | -8.2%
Cn1c(SCC(=O)NC2CCCCC2)nnc1-c1ccncc1 | 0.0% | ? | -11.3 | -0.6%[46.1 µM] | -3.2 | i
COc1ccc(NC(=O)CSc2nc3c(c(=O)[nH]2)CN(Cc2ccccc2)CC3)cc1Cl | 10.5% | ? | nt | -28.2%[46.1 µM] | nt | -2.2%
CN(C)CCCN1c2ccccc2CCc2ccc(Cl)cc21 | -26.0% | 11.2µM* | -16.2 | ? | -4.2 | -12.6%
CC(C)(C)c1ccc(NC(=O)CC2(C(F)(F)F)OCCO2)cc1 | -15.0% | 17.5% | 33.2 | ? | 32.1* | -18.9%
CN(C)CCCC1(c2ccc(F)cc2)OCc2cc(C#N)ccc21 (stereo not given) | -18.4% | 15.8µM*! | -15.9 | ? | -2.3 | i
SMILES | VACV Venus inh | Marburg entry inh | Shiga inhibitor | Lassa entry inh | CHX counter | Vaccinia mCherry
CS(=O)(=O)Nc1cccc(-c2nc(Nc3ccccc3)c3ccccc3n2)c1 | 0.0% | nt | nt | nt | nt | i
Cc1occc1-c1nnc(SCC(=O)c2ccccc2)n1CC1CCCO1 (stereo not given) | -0.5% | -0.2% | 31.4 | 15.0% | 20.1* | -11.7%
CCCCn1c(=O)[nH]c2nc3cc(N)ccc3nc2c1=O | 41.7% | 17.8% | 81.0* | ? | 79.9* | -10.7%
Cc1ccc(S(=O)(=O)Cn2nnnc2CN2CCOCC2)cc1 | -21.3% | 26.9% | 19.0 | -15.3% | 7.8 | i
CC(=O)c1sc(NC(=O)c2cnc(Cl)c(Cl)c2)nc1C | 7.6% | ? | 84.0* | nt | 14.2* | 8.8%
Cc1ccc2c(c1)C(c1ccncc1)=NNC(c1ccccc1)=N2 | -7.8% | 0.0%[46.1 µM] | 103.4* | 2.6% | 50.1* | -0.4%
CC(=O)Oc1ccc(C)cc1-n1nc2ccccc2n1 | nt | ? | 130.9* | 10.7% | 60.5* | nt
COc1ccc(-c2cccc(NS(=O)(=O)c3cc([N+](=O)[O-])ccc3Cl)c2)nn1 | -8.0% | -13.9%[46.1 µM] | nt | 11.1% | nt | i
COc1cc2ccccc2cc1C(=O)Nc1ccc2oc(=O)ccc2c1 | -4.7% | ? | -4.8 | -7.9% | 5.1 | i
CCN(Cc1ccncc1)Cc1ccc2c(c1)CN(C(=O)c1ccc(C#CC(C)(C)O)o1)CCO2 | 5.8% | nt | nt | nt | nt | -6.2%
CCOc1ccc(NC(=O)Cn2ccn(-c3ccc(F)c(F)c3)c(=O)c2=O)cc1 | -8.2% | nt | nt | ? | nt | -12.4%
CCOC(=O)c1c(C)[nH]c(N=Nc2ccc(OC)cc2)c1C | 0.0%[7.34 µM] | nt | 85.5* | nt | 35.2* | i[7.34 µM]
COc1ccc(-c2cn3c(C)c(C(=O)N4CCN(c5ccccc5)CC4)sc3n2)cc1 | -2.0% | nt | nt | nt | nt | 33.6%
CN1CCN(c2nc3ccccc3nc2NS(=O)(=O)c2ccc(Br)cc2)CC1 | -12.4% | 3.4% | nt | 8.0% | nt | i
Cc1ccc(NC(=O)NC(=O)N(C(C)C)S(C)(=O)=O)nc1 | -8.9% | 6.3% | -34.2 | -1.8% | 13.6* | -0.9%
O=[N+]([O-])c1cc(-c2nc(-c3ccccc3)no2)ccc1NC1CCCCC1 | 0.8% | 0.4%[46.1 µM] | nt | 0.1%[46.1 µM] | nt | 3.0%
CC1(C(=O)Nc2ccc3c(c2)OCCO3)CSCC(=O)N1C1CC1 (stereo not given) | 5.6% | nt | nt | nt | nt | -7.9%
CCOc1ccc(NC(=O)NCc2cccnc2)cc1 | nt | 21.0% | 18.1 | -11.7% | -3.2 | nt
O=C(NN=C1CCCCCCC1)c1ccccn1 | nt | ? | 39.4 | 7.5% | 23.5* | nt
COc1cccc(-n2nc(C#N)c(Cl)cc2=O)c1 | 17.8µM* | ? | -21.4 | ? | -5.7 | ?
COc1ccc(C=CNC(=O)Cc2ccc(OC)c(OC)c2)cc1 | nt | 24.4%[14.2 µM] | nt | nt | nt | nt
O=C(c1cccc(Cl)c1)N1CCCC(C(=O)N2CCN(c3ccccc3)CC2)C1 (stereo not given) | -9.9% | ? | 50.4* | -8.3% | 24.4* | -7.3%
Cc1cccc(C)c1NC(=O)Nc1ccc2c(c1)OCO2 | -0.8% | 9.9%[46.1 µM] | 37.7 | 24.0% | 27.0 | -1.6%
O=C(N/N=C/c1ccc(F)cc1)c1cc(-c2ccccn2)nc2ccccc12 | -14.5% | -13.4% | nt | -4.2% | nt | -19.0%
COc1ccc(C(CCNCc2ccc(F)cc2)c2ccc(F)cc2)cc1 (stereo not given) | ? | 14.6µM* | -25.5 | ? | -8.5 | ?
Cc1nc2ccccn2c1C(=O)NNC(=S)Nc1ccc(Cl)cc1 | -11.1% | -18.2% | 19.3* | -3.9% | -1.0 | -19.0%
O=C(CSc1ncccn1)NCc1ccc2c(c1)OCO2 | 16.3% | -2.5%[46.1 µM] | 24.7* | 15.4%[46.1 µM] | 31.2 | -5.0%
CCC(=O)N1CCc2cc(S(=O)(=O)NC(CC(C)C)C(=O)NCc3ccc(F)cc3)ccc21 (stereo not given) | -10.3% | 0.6%[46.1 µM] | nt | -2.6%[46.1 µM] | nt | -12.0%
